Data: PubChem BioAssay (NCATS)
Results filed as inconclusive are left out. Values without a mark were called inactive. Activity calls are given as the source filed them. The call rests on the fitted dose curve; in most records, active means well fitted inhibition curve with a large enough effect; inconclusive means small, poorly fitted or top-dose-only effect; inactive means flat fitted curve, though single readings scatter.

molecular target: Calcium and integrin-binding protein 1 (Homo sapiens) (UniProt Q99828); assay: Primary qHTS for Identification of Calcium Integrin Binding Protein 1 (CIB1) Competitor (AID 1508620); settings: CIB1-GST / FITC-alphaIIb peptide fluorescence polarization; series mostly up to 114 µM; activity change, negative = inhibition: at the top concentration;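 on activity change, negative = inhibition: GST tagged CIB1 binding a fluorescein labelled alphaIIb integrin peptide tracer; top concentration of the series differs between compounds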
Sequence (Q99828 whole entry, looked up): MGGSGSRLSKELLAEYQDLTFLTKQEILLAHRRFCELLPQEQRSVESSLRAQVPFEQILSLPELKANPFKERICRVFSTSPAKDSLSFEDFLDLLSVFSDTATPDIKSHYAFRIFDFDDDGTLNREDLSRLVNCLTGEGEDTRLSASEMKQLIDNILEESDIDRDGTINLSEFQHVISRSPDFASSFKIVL
Outline: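 Fluorescence polarization competition: CIB1-GST (1 uM final) preincubated with compound 15 min at room temperature, then FITC-labeled alphaIIb peptide (100 nM final) added for another 15 min. Polarization read at Ex 480/Em 540.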
On the % scale 0 is the no-effect control and ±100 the full control effect; potency means the concentration at half of the fitted maximal effect.

Row | SMILES | activity change, negative = inhibition | Potency
1 | Nc1ncnc2c1nc(Cl)n2C1OC2COP(=O)(O)OC2C1O (centres undefined) | 2.97% | 
2 | Cc1cc(-c2nc(-c3ccc(OC(F)(F)F)cc3)no2)nn1Cc1ccnc(N2CCN(C3CC3)CC2)c1 | 2.08% | 
3 | NCC(CNc1nc(Nc2cccc(NC(=O)N3CCCC3)c2)ncc1I)C(=O)c1cccs1 (centres undefined) | 6.53% | 
4 | CN1CCc2cc3c(cc2C(=O)Cc2cc4c(cc2C1)OCO4)OCO3 | -2.23% [at 57.7 µM] | 
5 | CC(=O)NC(C)c1cnc(-c2cnc(Oc3ccc(OC(C)C)cc3)s2)s1 (centres undefined) | -5.49% | 
6 | C=C1C(=O)O[C@@H]2/C=C(/C)[C@@H](OC(C)=O)C/C=C(\C)C[C@@H](OC(=O)/C(=C/CO)CO)[C@@H]12 | 2.03% [at 57.7 µM] | 
7 | Cc1ccc(NC(=O)c2ccc(CN3CCNCC3)cc2)cc1Nc1nccc(-c2cccnc2)n1 | -6.06% | 
8 | CNCCN1CCC(c2cc(CN(C)C(=O)c3cccc(Oc4ccccc4)c3)ccn2)CC1 | -3.27% [at 57.7 µM] | 
9 | COc1ccc(C(=O)O[C@H]2C=COC=C3C=C4C(=O)N(C)C(=S)C(=O)N4[C@@H]32)cc1Oc1cc(C=O)ccc1O |  | 22.4 µM (active)
10 | CN1CCN(C2CCN(C(=O)Nc3cc(Oc4ccc(NC(=O)C5(C(=O)Nc6ccc(F)cc6)CC5)c(F)c4)ccn3)CC2)CC1 | -13.2% | 
11 | CCN(Cc1cc(Nc2nc(C)cn3c(-c4cn[nH]c4)cnc23)sn1)C(C)(C)CO | 3.15% | 
12 | C=C1CC[C@@H]2[C@](C)(CO)[C@H](O)CC[C@@]2(C)[C@@H]1CC(O)C1=CCOC1=O (some centres undefined) | -2.21% [at 57.7 µM] | 
13 | C=C1C(=O)OC2/C=C(\CO)CC/C=C(\C=O)C(O)C(OC(=O)C(C)CC)C12 (centres undefined) | -6.73% [at 57.7 µM] | 
14 | O=C(NCc1nc2ccccc2c(=O)n1-c1ccc(F)cc1)Nc1ccc(Cl)c(C(F)(F)F)c1 | -3.59% | 
